Measured values reported in the supplement of paper PMC10105736.
Unmarked numbers belong to inactive results.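 The calls were made as follows: active = MAPPIT score above the 99th percentile of random reference set scores in the same batch; inactive = at or below it.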

Legend:
Assay in all cases: MAPPIT interaction score (arbitrary units); higher = stronger binary interaction signal, active = hit call of the paper
[1] = biological target: CG10026; conditions: MAPPIT configuration: N-N; pair source set: Finley_Y2H
[2] = biological target: CG10465; conditions: MAPPIT configuration: N-N; pair source set: Curagen_high_conf
[3] = biological target: CCT7; conditions: MAPPIT configuration: N-N; pair source set: DPIM
[4] = biological target: CG10013; conditions: MAPPIT configuration: N-N; pair source set: DPIM
[5] = biological target: CG10444; conditions: MAPPIT configuration: N-C; pair source set: screen_3
[6] = biological target: CG10336; conditions: MAPPIT configuration: N-C; pair source set: screen_3
[7] = biological target: Gint3; conditions: MAPPIT configuration: N-N; pair source set: Lit-BM-16
[8] = biological target: ZnT63C; conditions: MAPPIT configuration: N-N; pair source set: DPIM
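Also: HEK293T cells with Epo stimulation, STAT-responsive firefly luciferase reporter, fold induction versus unstimulated cells divided by the larger fold induction of two negative controls lacking either bait or prey.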

B1: CG7218 (protein)
chain: MNATLNSAGGKRQLRFRGDVTGSRVEELHHQQQEEQKQKAPLAQDDVAATPTATPAAGSAQQRLQSGTAETCTNTFYDFFKVEMTRGYMLEHDEERYSARRQKIYSFMRIPRDLERFMVYGIMQCADSFLYIHTFLPVRFVMAVWALVSRTVARIFRLRSSGQRLLSPAEICDLLKGVIWMTVTLIMLLVDTNRVYHIIKSQSIIKLYIFYNMLEVGDRLLSAFGQDTIDALFWTATEPKNSKREHFGVLTHVLFTLIYVFLHSGLIMFQATCLNVAVNSNNKGLLTIMISNNFVELKGSVFKKFDKNNLFQLTCSDVRERFHLSVLLFIVVIQTMKEFDWSITQFCVMLPDCFAVLFTEILIDWVKHAFITRFNELPESIYREYTTSLAYDMTQTRQKHAFSDHSDLVARRMGFIPFPLAVVLIKAIYTAVSFENLAAWLLFLLAYLFAMGLRICLTICALGKACKLMKEHQTERNSSTPSSMTNVPVIGAAAPVSAAATGGQNHNNNNNNNNNSISIGSKPAQVTTLLTPPSAGHLDVSKNFSRTSIASTSTPKKAVSEQELDVTNSLELGATALFSNSDVDLDDVCLNEQVTNTNTSSAVQEVYQEQDLVRSQPDLMLLNNSGDGVTSAKAKKATQRLPKRTHKRSESEPGMPSMVEKGGAAGIAGGNQTTQL
B1 was tested. Which MAPPIT interaction score [1] did it give?
Its MAPPIT interaction score is 1.47.

B2: AnxB11 (protein)
chain: MYPFGSGMPSHPPTSTNHHEPPRAPFGAGWVPPMQQNSPYPPPSQPHPHSQPSSQMHPQQHQQYPGGAPAPYPPMSAPYPSAAPSYPPYPTSNPYPAQYAPPAHNHYQQPSVSNSPYPADRGYTPAMTAGYDAGYGYGNGQGHGQGHGHGQGHGHGHGQGHEYGHGYGQGYGHGQGHGNGQGHAHRSLPAHREGTPTVVPAANFDAVKDAHDLRKAMKGFGTDEDALINIICRRSNEQRQEIQRQFKTHFGKDLIEDIKSETSGNFEKLLVGLLRPIVDYYCAELNDAMAGLGTDEEVLIEILCTLSNMEINTIKNQYLRLYGAHLESELKSETSGNFKRLLTSLCTAARDESGRVDPVAAKNDARELLKAGELRVGTDESMFNMILCQRNYQQLKLIFQEYEGMTGHSLEKAIKKEFSGDVMEGLIAIYRCVTNKAEYFASRLHKAMAGIGTNDTQLIRVIITRSEIDMTDIKVAFERLYGKSLKSWIKGDTSGHYKHALYALVGEQRSS
Which MAPPIT interaction score [2] does the source give for B2 here?
The MAPPIT interaction score was 0.12.

B3: CG4511 (protein)
chain: MANILENQLFTAAKTIEQQLDQQLDRLDNLDSDDLKVLREQRLREMKDLNNKKQEWLRNGHGTYTELADEKEFFEMSKKSPNIVCHFYRDSTERCKIVDMHLKILAAKHVEAKFCKVNAEKTPFLTQRLRIKVIPTIALVKDSKTKDFIVGFTDLGNCDDFATEMLEWRIAHSGAIDYKGDLMQPPDVKRKPFINRPQKTIRGGYDSDDSDIDLDD
With B3 as the binder, how does the MAPPIT interaction score [3] read?
The MAPPIT interaction score was 0.524.

B4: Ns1 (protein)
chain: MALKRLKTKKSKRLTGRLKHKIEKKVRDHNKKERRAAKKNPKKGSKKQKLIQIPNICPFKDDILKEVEEAKQRQEAERLARREAFKAEREQNKFKTLESMVEDADMRSTVHGIMHENDAQDQDEKKYKNAVTKEQSLKQYFKEFRKVIENADVVLEVVDARDPLGTRCNEVERAVRGAPGNKRLVLVLNKADLVPRENLNNWIKYFRRSGPVTAFKASTQDQANRLGRRKLREMKTEKAMQGSVCIGAELLMSMLGNYCRNKGIKTSIRVGVVGIPNVGKSSIINSLTRGRSCMVGSTPGVTKSMQEVELDSKIKLIDCPGIVFTSGGENSHAVLKNAQRVGDVKDPFTIAESVLKRASKEYFCTMYDITNYDTFEEFFAKKAARMGKFLKKGVPDVVAAARSVLNDWNTGKIKYCTQPPEVQEGQSVHISASIVHSEAREFDVENFESMETEILEHCAVKTDDIMEITSTGPLEIRQPREEAEPADKITASLVIDEKEKPAKGRKRKLDEEKEKVDPSLLLEENQSLNKGIKQMQKLKKKQNVRNEKKISKITDVLDSFSLGPSSSKAEKYDFDEDYVIE
For B4, which MAPPIT interaction score [4] is on record?
The MAPPIT interaction score was -0.155.

B5: IM18 (protein)
chain: MKLIALCCLLLLGLLGFLAAPGVASPSRHTGPGNGSGSGAGSGNPFRSPSSQQRPLYYDAPIGKPSKTMYA
How did the MAPPIT interaction score [5] turn out when B5 was run?
Its MAPPIT interaction score is 0.79.

B6: TER94 (protein)
chain: MADSKGEDLATAILKRKDRPNRLIVEEAQNDDNSVVSLSQAKMDELQLFRGDTVILKGKRRKETVCIVLSDDTCPDEKIRMNRVVRNNLCVHLSDVVSVQSCPDVKYGKRVRILPIDESTEGVTGNLFEIYLKPYFLEAYRPIHMGDNFIVRAAMRPIEFKVVLTDPEPYCIVAPETVIFCDGDPIKREEEEESLNAVGYDDIGGCRKQLAQIKEMVELPLRHPSLFKAIGVKPPRGILMYGPPGTGKTLIARAVANETGAFFFLINGPEIMSKLAGESESNLRKAFEEAEKNSPAIIFIDEIDAIAPKRDKTHGEVERRIVSQLLTLMDGMKKSSHLIVMAATNRPNSIDPALRRFGRFDREIDIGIPDATGRLEVLRIHTKNMKLHDDVDLEQIAAESHGHVGADLASLCSEAALQQIREKMDLIDLEDDKIDAEVLASLAVTMENFRYAMTKSSPSALRETVVEVPNTTWTDIGGLESVKKELQELVQYPVEHPDKFLKFGMQPSRGVLFYGPPGCGKTLLAKAIANECQANFISVKGPELLTMWFGESEANVRDIFDKARSAAPCVLFFDELDSIAKARGGNVGDAGGAADRVINQILTEMDGMGAKKNVFIIGATNRPDIIDPAILRPGRLDQLIYIPLPDDKSREAILKANLRKSPLAKEVDLTYIAKVTQGFSGADLTEICQRACKLAIRQAIEAEIRREKERAENQNSAMDMDEDDPVPEITSAHFEEAMKFARRSVSDNDIRKYEMFAQTLQQSRGFGQNFRFPGQTGNTSGSGNNLPVNSPGDNGDDDLYS
For B6, which MAPPIT interaction score [6] is on record?
The MAPPIT interaction score was 2.12.

What about the MAPPIT interaction score [7] of the same binder?
The MAPPIT interaction score was 1.48.

What about the MAPPIT interaction score [8] of the same binder?
Its MAPPIT interaction score is -0.374.
